aGal spleen mod = qHTS Assay for Inhibitors and Activators of Human alpha-Galactosidase From Spleen Homogenate; Alpha-galactosidase A (Homo sapiens), P06280; human spleen homogenate, 4MU-alpha-Gal fluorescence, 40 min; Potency, µM (top dose mostly 80 µM), without a hit: top-dose activity change, negative = inhibition, hits mostly inhibitors; hit rate 0.008% among 240,000; AID 2107, 2009;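 also: potency is read from the fitted curve at half-maximal effect; 0% = enzyme with vehicle and -100% = no enzyme basal signal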
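qHTS titration in buffer at pH 5.0. Alpha-galactosidase activity in spleen homogenate was measured via 4-methylumbelliferone release from 1 mM fluorogenic substrate after 40 min at 37C and a pH 10 stop. AC50 came from Hill fits of control-normalized data.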
aGlu spleen mod = qHTS Assay for Inhibitors and Activators of Human alpha-Glucosidase From Spleen Homogenate | human spleen homogenate, 4-MU-alpha-glucoside fluorescence | Potency, µM (series often up to 79.9 µM), for inactives: at the highest dose activity change, negative = inhibition, usual class: inhibitors | hit rate 0.006% among 240,000 | AID 2112, 2009;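 also: potency is read from the fitted curve at half-maximal effect; 0% = enzyme with vehicle and -100% = no enzyme basal signal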
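Enzyme source: human spleen homogenate, 1 ug/well. Buffer 50 mM citric acid/K phosphate pH 5.0, 0.01% Tween-20. 4-MU-alpha-glucoside 1 mM; 37 C x 40 min; NaOH/glycine stop; fluorescence.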
GAA glycogen mod = qHTS Assay for Inhibitors and Activators of Human alpha-Glucosidase Cleavage of Glycogen | recombinant GAA, glycogen substrate, Amplex Red glucose oxidase fluorescence | AID 2100, 2009 | hit rate 0.38% among 300,000 | Lysosomal alpha-glucosidase (Homo sapiens), P10253 | Potency, µM (titrated, usually from 76.4 µM), for the others: at the top dose activity change, negative = inhibition, hits mostly inhibitors;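 also: potency is read from the fitted curve at half-maximal effect; 0% = full enzyme reaction and -100% = no-enzyme basal signal; the screen sought inhibitors and activators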
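Recombinant enzyme (4 nM final) with compounds titrated up to 77 uM and bovine liver glycogen (30 ug) in citrate pH 5.0, 0.01% Tween-20, 37 C 40 min. Released glucose detected by Amplex Red/glucose oxidase (Ex 573/Em 610); AC50 from Hill fits.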
GAA inh = qHTS Assay for Inhibitors of Human alpha-Glucosidase as a Potential Chaperone Treatment of Pompe Disease | AID 1466, 2008 | purified human GAA, 4-MU-alpha-glucoside fluorescence | Potency, µM (titrated, usually from 76.9 µM), for inactives: at the highest dose activity change, negative = inhibition, most hits filed as inhibitors | hit rate 0.005% among 200,000;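 also: potency is read from the fitted curve at half-maximal effect; plate controls were uninhibited enzyme wells for no effect and no-enzyme background for full effect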
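Fluorogenic assay: 4 nM human alpha-glucosidase with 400 uM 4-methylumbelliferyl-alpha-D-pyranoside in 50 mM citrate/phosphate, 0.005% Tween-20, pH 5.0, 20 min at room temperature. Compounds tested up to 77 uM; AC50 from Hill fits.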
N370S GC = qHTS Assay for Inhibitors and Activators of N370S glucocerebrosidase as a Potential Chaperone Treatment of Gaucher Disease. N370S GC spleen homogenate, 4MU-glucoside fluorescence. Potency, µM (doses to about 59.4 µM), inactives show top-dose activity change, negative = inhibition, usual class: inhibitors. hit rate 0.092% among 330,000. Lysosomal acid glucosylceramidase (Homo sapiens), P04062;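 also: potency is read from the fitted curve at half-maximal effect; 0% = full enzyme activity and -100% = no enzyme basal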
GLA inh pH 4.5 = qHTS Assay for Inhibitors of Human alpha-Galactosidase at pH 4.5; activity change, negative = inhibition, % at 105 µM; Alpha-galactosidase A (Homo sapiens), P06280; 230,000 tested, under 10 active; purified enzyme, 4-MU-alpha-Gal fluorescence, pH 4.5;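 also: 0% = full activity with enzyme and -100% = basal without enzyme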
Target sequence (P06280 whole entry, looked up): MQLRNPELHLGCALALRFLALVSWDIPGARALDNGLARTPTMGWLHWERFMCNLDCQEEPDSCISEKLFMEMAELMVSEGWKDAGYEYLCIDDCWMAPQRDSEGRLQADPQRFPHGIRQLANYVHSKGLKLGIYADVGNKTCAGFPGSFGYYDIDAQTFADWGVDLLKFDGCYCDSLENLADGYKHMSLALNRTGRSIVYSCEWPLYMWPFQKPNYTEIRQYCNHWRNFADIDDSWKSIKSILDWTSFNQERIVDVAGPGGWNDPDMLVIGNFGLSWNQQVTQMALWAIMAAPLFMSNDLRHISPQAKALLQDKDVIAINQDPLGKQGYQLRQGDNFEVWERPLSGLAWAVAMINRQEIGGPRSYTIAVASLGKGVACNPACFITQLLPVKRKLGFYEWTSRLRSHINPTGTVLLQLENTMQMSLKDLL
* hit, by the source's call; [ ] = dose if it differs, or a comment. A selection: hits, their analogues and other compounds. The true share with any hit is near 0.41%. Calls follow the shape of the dose curve; as a rule, active = well fitted curve in the direction sought with a large enough effect; inconclusive = small, poorly fitted or top-dose-only effect, or another doubt; inactive = no such curve, though single readings can be large; an effect the other way counts as inactive or inconclusive.

`CC1=Nc2cccc3cccc(c23)N1` gave aGal spleen mod -3.1%, aGlu spleen mod 2.8%, GAA glycogen mod 14µM*, GAA inh -4.6%, N370S GC -3.6% and GLA inh pH 4.5 -1.0.
COc1ccc(NC(=O)C(C)n2nc(-c3ccc(C)c(C)c3)ccc2=O)cc1OC (centres undefined) was read as GAA glycogen mod -5.6%[76.3 µM].
`CCn1cnc2cc(NCc3cccc(OC)c3O)ccc21` gave aGal spleen mod -8.0%, aGlu spleen mod -4.5%, GAA glycogen mod 15.7µM*, GAA inh 1.1%, N370S GC 17.4% and GLA inh pH 4.5 0.6.
Screening Cc1c(N=Cc2ccc[nH]2)c(=O)n(-c2ccccc2)n1C returned aGal spleen mod 1.7%, aGlu spleen mod 1.7%, GAA glycogen mod 22.4µM*, GAA inh 0.6%, N370S GC 3.4% and GLA inh pH 4.5 -0.4.
COc1ccc(/C=N/c2oc(-c3ccccc3)cc2C#N)cc1OC was read as aGal spleen mod 8.7%, aGlu spleen mod 1.4%, GAA glycogen mod 25.1µM*, GAA inh 2.9%, N370S GC 11.2% and GLA inh pH 4.5 8.2.
`FC(F)(F)c1ccccc1-c1nccc(NCc2cccs2)n1` gave aGal spleen mod -3.8%, aGlu spleen mod 6.7% and N370S GC 3.16µM*.
`CCC(Cn1nnc2ccccc2c1=O)NC(=O)Nc1cccc(C)c1C` (centres undefined) gave GAA glycogen mod 14.2%[76.3 µM].
For CCOc1cc(/C=C2\SC(N)=NC2=O)ccc1O the results were GAA glycogen mod 10µM* and N370S GC -3.6%.
N#CC(C#N)=C1C=C2C=C(N3CCCCC3)CCC2CC1 (centres undefined) was read as aGal spleen mod -1.8%, aGlu spleen mod -4.4%, GAA glycogen mod -6.3%, GAA inh -0.8%, N370S GC 9.6% and GLA inh pH 4.5 -3.7.
CN(C)S(=O)(=O)c1cc(NC(=O)CN2CCN(c3ccc(O)cc3)CC2)ccc1Cl was read as aGal spleen mod -9.4%, GAA glycogen mod 7.08µM*, GAA inh -17.9%, N370S GC -7.0% and GLA inh pH 4.5 5.3.
Screening CCOC(=O)c1[nH]c2ccc(OC)cc2c1NS(=O)(=O)c1ccc(OC)cc1OC returned aGal spleen mod -6.4%, aGlu spleen mod -10.8%, GAA glycogen mod 12.6µM*, GAA inh -0.9%, N370S GC 9.1% and GLA inh pH 4.5 2.3.
CSc1cc2c(cc1C(F)(F)F)N(C(=O)Nc1cccnc1)CC2 was read as aGal spleen mod 2.1%, aGlu spleen mod 1.9%, N370S GC -19.9% and GLA inh pH 4.5 1.2.
For COc1cccc(C2=Nn3c(nnc3-c3ccccc3C)SC2)c1 the results were aGal spleen mod 13.8%, aGlu spleen mod -1.6% and N370S GC -6.8%.
`Cc1ccn2c(Nc3ccccc3C)c(-c3ccccn3)nc2c1` gave aGal spleen mod -0.3%, aGlu spleen mod -4.5%, GAA glycogen mod 3.98µM*, GAA inh 0.1%, N370S GC -16.3% and GLA inh pH 4.5 -0.3.
`Oc1ccc(/C=N/Nc2cc(N3CCCC3)nc(N3CCCC3)n2)cc1` gave aGal spleen mod -3.3%, aGlu spleen mod -10.3%, GAA glycogen mod 24.9µM*, GAA inh -11.3%, N370S GC -16.8% and GLA inh pH 4.5 -1.5.
For CC1CCN(c2oc(/C=C/c3ccc(F)cc3)nc2C#N)CC1 the results were GAA glycogen mod -6.0%[76.3 µM].
For O=C(NNc1nc2cc3c(cc2s1)OCO3)c1ccc(F)cc1 the results were aGal spleen mod 9.2%, aGlu spleen mod 4.0%, GAA glycogen mod 28.2µM*, GAA inh 6.1%, N370S GC -2.7% and GLA inh pH 4.5 6.7.
COC(=O)c1[nH]c2cc(OC)ccc2c1N was read as aGal spleen mod 9.4%, aGlu spleen mod 7.0%, GAA glycogen mod 35.2µM*, GAA inh 3.7%, N370S GC -10.7% and GLA inh pH 4.5 3.7.
For COC(=O)C1=C(C(=O)OC)[C@@H]2Nc3ccccc3[C@@]23C[C@@H](C(=O)OC)N(S(=O)(=O)c2ccc4c(c2)OCCN4C)C3=N1 the results were aGal spleen mod -1.1%[17.5 µM], aGlu spleen mod -8.8%[17.4 µM], N370S GC -0.8%[12.8 µM] and GLA inh pH 4.5 -1.9.
For c1cncc(CNc2ccc3c(c2)OCO3)c1 the results were aGal spleen mod 4.3%, aGlu spleen mod -1.7%, GAA glycogen mod 17.8µM*, GAA inh -3.8% and GLA inh pH 4.5 7.2.
`O=C(CN1CC(=O)Oc2ccccc21)NCc1ccco1` gave aGal spleen mod -13.0%, aGlu spleen mod -4.5%, GAA glycogen mod 7.03µM*, GAA inh -6.7%, N370S GC 12.4% and GLA inh pH 4.5 -2.6.
Screening Cc1ccc(N)c(Cl)c1 returned aGal spleen mod 5.8%, aGlu spleen mod 3.3% and N370S GC 0.3%.
Screening Cc1cccc(-c2cccc(-c3cc(=O)oc4cc5c(cc34)OCO5)c2)c1 returned aGal spleen mod 7.4%[119 µM], aGlu spleen mod 3.4%[119 µM], N370S GC inconclusive and GLA inh pH 4.5 5.5.
Screening COc1cc(/C=N/Nc2ccc(Cl)c(C(=O)O)c2)ccc1OC(=O)c1ccccc1F returned GAA glycogen mod 5.62µM* and N370S GC -3.3%.
For O=S(=O)(Nc1ccccc1O)c1ccc(Cl)nc1 the results were aGal spleen mod -1.6%, aGlu spleen mod -2.7%, GAA glycogen mod 20µM*, N370S GC 5.7% and GLA inh pH 4.5 -4.9.
Screening Oc1ccc(/C=N/Nc2nccnc2Cl)cc1 returned aGal spleen mod 1.6%, aGlu spleen mod -7.5%, GAA glycogen mod 11.2µM*, GAA inh -11.0%, N370S GC -17.6% and GLA inh pH 4.5 -0.4.
`O=C1Cc2cc(S(=O)(=O)N3CCN(c4ccc(Br)cc4)CC3)ccc2N1` gave GAA glycogen mod -28.8%[76.3 µM].

Screening data deposited in PubChem by National Center for Advancing Translational Sciences (NCATS).
